# Measurements reported in PubChem BioAssay AID1572 (National Center for Advancing Translational Sciences (NCATS), 2009).
# Records with an inconclusive call do not appear. Unmarked numbers belong to inactive results. Calls of active or inactive are those of the source. Calls follow the shape of the dose curve; as a rule, active = well fitted curve in either direction with a large enough effect; inconclusive = small, poorly fitted or top-dose-only effect; inactive = flat fitted curve, though single readings scatter.
# Test: Total Fluorescence Confirmation Counterscreen for Inhibitors of the Interaction of Thyroid Hormone Receptor and Steroid Receptor Coregulator 2
# Details: Texas Red total fluorescence, TRbeta/SRC2 FP artifact counterscreen; series mostly up to 92.2 µM; total fluorescence change, both ways: at the top concentration
# Excerpt: NIH Molecular Libraries Probe Production Network [MLPCN] NIH Chemical Genomics Center [NCGC] MLPCN Grant: DK058080 Assay Provider: R. Kip Guy, St. Jude Children's Research Hospital NCGC Assay Overview: Thyroid receptor (TR) regulates many homeostatic processes including basal metabolism, cardiovascular function, body weight, and lipid trafficking. TR modulators are potential therapeutics for obesity and hyperlipidemias but current thyroid analogs have undesirable side effects, particularly cardiac stimulation. To identify inhibitors that specifically prevent the interaction of TR with the steroid receptor coregulator 2 (SRC2), a fluorescence polarization assay was screened. This assay detects interaction of the ligand-binding domain of human TRbeta with a Texas Red labeled SRC2 peptide, corresponding to a 20 amino acid region of the nuclear receptor interaction domain (Arnold et al., 2006). Total fluorescence (555 nm excitation and 632 nm emission) was measured to identify potential fluorescent and light absorbing compounds. Such compounds may be artifacts that interfere with the fluorescence polarization assay. This assay is a confirmation assay for AID 1479. Arnold, L. A.; Estebanez-Perpina, E.; Togashi, M.; Shelat, A.; Ocasio, C. A.; McReynolds, A. C.; Nguyen, P.; Baxter, J. D.; Fletterick, R. J.; Webb, P.; Guy, R. K. A high-throughput screening method to identify small molecule inhibitors of thyroid hormone receptor coactivator binding. Sci STKE 2006, p 13.
# NCGC Assay Protocol Summary: For screening, 5 uL/well 0.6 uM TRbeta and 20 nM SRC2 Texas Red in protein buffer (20mM Tris hydrochloride, 100mM NaCl, 10% glycerol, 1mM EDTA, 0.01% NP-40, 1mM DTT, 1uM T3 and 5% DMSO) was dispensed into black solid 1536-well plates (Grenier) using a solenoid-based dispenser. Following transfer of 23 nL compound or DMSO vehicle by a pin tool, the plates were centrifuged 15 s at 1000 RPM and incubated 5 hr at ambient temperature. The plates were read by an Envision (Perkin Elmer) to detect fluorescence polarization of SRC2 Texas Red (555 nm excitation and 632 nm emission). Data were normalized to unbound (all components except TRbeta) and bound SRC2 Texas Red controls. Total fluorescence (TF) was calculated as follows: TF = S + 2P where S and P are fluorescence readings in the parallel and perpendicular channels, respectively. In this assay, we provide % activity data for each concentration as well as potencies for the active compounds.
SMILES,"total fluorescence change, both ways",Potency
C/C(=C\C(=O)c1ccccc1)Nc1ccc(O)cc1,0.528%,–
Cc1ccc2c(CC(=O)Nc3c(C(=O)c4ccc(F)cc4)oc4ccccc34)coc2c1C,4.74% [at 184 µM],–
O=C(O)C1C2C=CC(O2)C1C(=O)Nc1ccc(S(=O)(=O)N2CCc3ccccc32)cc1 (stereo not given),9.53%,–
Cc1nc2ccccc2n2c(O)c(CC(=O)O)cc12,–,31.6 µM [fluorescent] (active)
CCSc1ncc(Cl)c(C(=O)Nc2nc3ccc(OC)cc3s2)n1,5.03% [at 184 µM],–
CCOc1cc(C(c2c(C)[nH][nH]c2=O)c2c(C)[nH][nH]c2=O)ccc1OC(=O)c1cccc([N+](=O)[O-])c1,-4.45%,–
O=C1CNC(=S)N1c1nc(-c2ccccc2)cs1,–,11.2 µM [quencher] (active)
O=C(NNc1cc(N2CCOCC2)nc(N2CCOCC2)n1)c1ccc(Cl)c(Cl)c1,–,39.8 µM [quencher] (active)
CN(C)c1cc(Cl)c2nonc2c1N,1.14%,–
COc1ccc(CN2C(=O)Cc3c2nc(N)c2c(N)nc(N4CCCCC4)c(C#N)c32)cc1,1.08%,–
Nc1cccnc1Sc1cc(Cl)c(Cl)cc1Cl,6.8%,–
CN1c2ccccc2C(C)(C)C12C=Nc1c(ccc3ccccc13)O2 (stereo not given),3.13%,–
COc1ccccc1Nc1cc2ccccc2c(=O)[nH]1,-10.5%,–
CCOc1cc(C(c2c(C)[nH][nH]c2=O)c2c(C)[nH][nH]c2=O)ccc1OS(=O)(=O)c1ccc(C)cc1,5.37%,–
C=CCNC(=O)/C(C#N)=C/c1c(C)nn(-c2ccc(Cl)cc2)c1Cl,4.25%,–
CS(=O)(=O)c1ccc(C(=O)OCC(=O)NC23CC4CC(CC(C4)C2)C3)cc1[N+](=O)[O-],5.22%,–
Cc1cc(C)cc(OCC(=O)NCCc2nc3ccccc3[nH]2)c1,6.66% [at 184 µM],–
COc1cc(C(c2c(C)[nH][nH]c2=O)c2c(C)[nH][nH]c2=O)ccc1OC(=O)c1ccccc1OC,2.7% [at 184 µM],–
CCOc1ccc(NC(=O)C(c2ccccn2)N(C(=O)CCl)c2ccc(F)cc2)cc1 (stereo not given),1.73%,–
Cn1c(NNC(=O)c2c(F)cccc2F)cc(=O)n(C)c1=O,2.85%,–

SMILES,"total fluorescence change, both ways",Potency
Cn1c(CCN2CCCCC2)nc2cc(NS(=O)(=O)c3ccc(Cl)cc3)ccc21,5.61%,–
COc1cc(/C=C(\C#N)C(=O)NCC2CCCO2)ccc1OCCC(C)C (stereo not given),4.15%,–
O=c1[nH]c(Nc2ccc(F)cc2)cc2ccccc12,3.63%,–
CC(NC(=O)Nc1ccc(O)cc1)(C(F)(F)F)C(F)(F)F,-1.5%,–
COc1cc(C(c2c(C)[nH][nH]c2=O)c2c(C)[nH][nH]c2=O)ccc1OC(=O)c1cccc(C)c1,1.17% [at 184 µM],–
COc1ccc(-c2nc(CS(=O)CC(=O)NCc3ccccn3)c(C)o2)cc1 (stereo not given),–,35.5 µM [fluorescent] (active)
Cc1c(C#N)c(O)n(CCO)c(=O)c1N=Nc1ccc2c(c1)COC2=O,-2.59%,–
CCN(CC)S(=O)(=O)c1cccc(N=NC2=C(O)CCCC2=O)c1,6.08%,–
Cc1cccc(S(=O)(=O)c2cn(Cc3ccccc3)c3cc(N4CCC(C)CC4)c(F)cc3c2=O)c1,5.69% [at 184 µM],–
O=C1CCCC(O)=C1N=Nc1cccc(S(=O)(=O)N2CCOCC2)c1,5.17%,–
Nc1c(C(=O)NCc2ccco2)c2nc3ccccc3nc2n1CCc1ccccc1,2.3%,–
CCC(C)NC(=O)COC(=O)c1csc2c1CCCC2 (stereo not given),8.07%,–
Cn1cc[nH]c1=S,-0.484%,–
Cc1[nH][nH]c(=O)c1C(c1ccc(-c2ccc(Cl)c(Cl)c2)o1)c1c(C)[nH][nH]c1=O,2.21%,–
O=c1cc(C23CC4CC(CC(C4)C2)C3)[nH][nH]1,-5.37%,–
Cc1cc2c(NC(=O)Nc3ccccc3)cccc2nn1,7.45%,–
CCCCCCN=CC1=C(O)CC(C)(C)CC1=O,3.03%,–
CCOc1ccc(C2=Cc3cc(OC)c(OC)cc3C(=C(Cl)Cl)O2)cc1,-0.317%,–
O=C(/C=C/c1ccco1)NC(=S)Nc1cc(C(F)(F)F)ccc1N1CCOCC1,11%,–
COc1cc(NCCCC(C)N)c2ncccc2c1 (stereo not given),1.79%,–
